# From PubChem BioAssay (Tox21)
# Results filed as inconclusive are left out. A number with no mark means an inactive call. Calls of active or inactive are those of the source. Calls follow the shape of the full dose curve.
# Test: qHTS assay for small molecule disruptors of the mitochondrial membrane potential - cell viability (AID 720634); also: nearly all actives have a fitted effect of over 20% in size;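 as to activity change, negative = cytotoxicity: human HepG2 liver cancer cells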
# Conditions: HepG2 viability, ATP luminescence (CellTiter-Glo), 1 h; series mostly up to 83.2 µM; activity change, negative = cytotoxicity: at the top concentration
# Excerpt: U.S. Tox21 Program National Center for Advancing Translational Sciences [NCATS] NIH Chemical Genomics Center [NCGC] U.S. Environmental Protection Agency [EPA] National Institutes of Environmental Health Sciences [NIEHS] National Toxicology Program [NTP] U.S. Food and Drug Administration [FDA] Tox21 Assay Overview: Mitochondrial membrane potential (MMP), one of the parameters for mitochondrial function, is generated by mitochondrial electron transport chain that creates an electrochemical gradient by a series of redox reactions. This gradient drives the synthesis of ATP, a crucial molecule for various cellular processes. Measuring MMP in living cells is commonly used to assess the effect of chemicals on mitochondrial function; decreases in MMP can be detected using lipophilic cationic fluorescent dyes. […] The dye accumulates in the mitochondria of healthy cells as aggregates, with red fluorescence. The mitochondrial potential decreases and the dye could not accumulate in the mitochondria and remains in the cytoplasm in monomers, with green fluorescence. In addition to the mitochondrial potential assay, these cells were also used to test the cytotoxicity by determining the cell viability in the culture based on the quantitation of ATP present. The cytotoxicity was measured in the same assay well of MMP assay.
# Tox21 Assay Protocol Summary: 2,000 HepG2 cells in 5 uL/well were dispensed into black, clear-bottom 1536-well plates using a Multidrop Combi (Thermo Scientific) dispenser. The assay plates were incubated for an overnight at 37 C to allow cells to attach to the wells, followed by the transfer of 23 nL compound or DMSO vehicle by a pin tool (Kalypsys). The plates were incubated for 1 hr at 37 C and 5% CO2, followed by the addition of 5 uL of 2X m-MPI dye into each well using Flying Reagent Dispenser (Aurora Discovery) and then CellTiter-Glo reagent was added at 4 uL/well and incubated 30 min at room temperature. Then luminescence intensity was quantified on a ViewLux CCD-based plate reader.
# % is scaled to controls: 0 for no effect and ±100 for the full control effect; potency is read from the fitted curve at half-maximal effect.
Structure (SMILES),"activity change, negative = cytotoxicity",Potency
CN1[C@@H]2CC[C@@H]1CC(OC(=O)C(CO)c1ccccc1)C2 (stereo not given in full),15.3%,–
COc1ccccc1OCCNCC(O)COc1cccc2[nH]c3ccccc3c12 (stereo not given),5.38%,–
Cc1c(C(=O)O)cccc1[N+](=O)[O-],6.99% [at 95.3 µM],–
CC(C)(C)c1cc(/C=C2\SC(=N)NC2=O)cc(C(C)(C)C)c1O,25.5%,–
CCN(CC)CCCN(c1ccccc1)C1Cc2ccccc2C1,–,29.8 µM (active)
C/C=C/C=N/NC(=O)c1ccncc1,11.4%,–
Clc1ccccc1CN1CCc2sccc2C1,15%,–
Clc1ccc(C(Cn2ccnc2)OCc2ccsc2Cl)c(Cl)c1 (stereo not given),-16.6%,–
CCCCN(CCCC)CCC(O)c1cc2c(Cl)cc(Cl)cc2c2cc(C(F)(F)F)ccc12 (stereo not given),17.2% [at 39.1 µM],–
ClC/C=C\CCl,8.15% [at 95.3 µM],–
O=S(=O)(O)CCCN1CCOCC1,-9.87%,–
Nc1ccc2cc3ccc(N)cc3nc2c1,–,inactive
O=C1NCN(c2ccccc2)C12CCN(CCCC(c1ccc(F)cc1)c1ccc(F)cc1)CC2,–,21.1 µM (active)
CCCCCCCCCCOCC(O)CN (stereo not given),-15.2%,–
CC(C)(c1cc(Br)c(OCCO)c(Br)c1)c1cc(Br)c(OCCO)c(Br)c1,16.3%,–
CCCN(CCc1cccs1)[C@H]1CCc2c(O)cccc2C1,-7.51%,–
O=C(c1ccccc1)c1cc(Cl)ccc1O,-18.5%,–
O=C1Nc2ccc(Cl)cc2[C@@](C#CC2CC2)(C(F)(F)F)O1,–,29.8 µM (active)
CCc1ccc(O)c(C(C)(C)C)c1,19.9%,–
CO[C@H]1C=CO[C@@]2(C)Oc3c(C)c(O)c4c(O)c(cc(O)c4c3C2=O)NC(=O)/C(C)=C\C=C/[C@H](C)[C@H](O)[C@@H](C)[C@@H](O)[C@@H](C)[C@H](OC(C)=O)[C@@H]1C,–,inactive

Structure (SMILES),"activity change, negative = cytotoxicity",Potency
CC(CN(C)C)CN1c2ccccc2CCc2ccccc21 (stereo not given),3.02% [at 39.1 µM],–
O=C(Nc1ccc(Cl)c(Cl)c1)c1cc(Cl)cc(Cl)c1O,–,1.37 µM (active)
Cc1nc(Nc2ncc(C(=O)Nc3c(C)cccc3Cl)s2)cc(N2CCN(CCO)CC2)n1,-0.548%,–
COCC(=O)O[C@]1(CCN(C)CCCc2nc3ccccc3[nH]2)CCc2cc(F)ccc2[C@@H]1C(C)C,–,26.6 µM (active)
CNC(=S)NN,11.9%,–
C=CC(=C)CCC=C(C)C,-5.3%,–
O=C(O)CCn1c2c(c3ccccc31)C[C@H](NS(=O)(=O)c1ccc(F)cc1)CC2,5.69%,–
CC(O)C#CC(C)O (stereo not given),31.5%,–
C[Si](C)(C)Cl,-4.81%,–
COC(=O)[C@]1(C)CCC[C@@]2(C)[C@H]1CC=C1C=C(C(C)C)CC[C@@H]12,-13.9%,–
Oc1c(Br)cc(Br)c2cccnc12,2.05%,–
Cc1ccc2ccc3cccc4ccc1c2c34,-12%,–
c1ccc(Sc2ccccc2)cc1,-20%,–
NCCCC(O)(P(=O)(O)O)P(=O)(O)O,2.17%,–
CCCCCCCCCC(=O)N(C)C,-5.38% [at 95.3 µM],–
CCOC(=O)N1CCC(=C2c3ccc(Cl)cc3CCc3cccnc32)CC1,–,27.3 µM (active)
O=C1c2c(O)ccc(O)c2C(=O)c2c(NCCNCCO)ccc(NCCNCCO)c21,38.2% [at 39.1 µM],–
CC(C)c1ccc(O)c(C(C)C)c1,-13.3%,–
O=C(O)Cc1ccc(OCCNC[C@H](O)c2ccccc2)cc1,-6.36%,–
[O]=[Zr],8.59%,–
